In PubChem BioAssay (NCI):
The panel holds about 83,000 compounds, 20% with a hit somewhere; the sample as a whole holds those more often.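 Treatment: one concentration, 48 hours, 96-well format. Scoring: percent growth, with anything below 10 considered active.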 Activity calls are given as the source filed them.

These molecules were tested on SN12C renal (assay: NCI-60 one-dose screen, 48 h (100 = growth as untreated, 0 = no growth, -100 = all killed)). Conditions: 10 µM unless noted.
For `CC(C)(C)c1[nH]nc2c1C(c1cc3ccccc3[nH]c1=O)Nc1cc(C(=O)OCc3ccccc3)ccc1N2` (centres undefined), the growth was 61.2% (inactive). With `COc1ccc2nc(-c3c(-c4ccccc4)nc4ncccn34)[nH]c2c1` the growth was 104% (inactive). With `O=C1NC(=Nc2ccc(S(=O)(=O)Nc3nccs3)cc2)S/C1=C\c1coc2ccccc2c1=O` the growth was 95.3% (inactive). For `O=c1c2sc3ncc(Br)cc3c2ncn1-c1cccc(Cl)c1`, the growth was 64.5% (inactive). In the case of `O=Cc1nc2ccccc2[nH]1`, the growth is reported as 101% (inactive). In the case of `COc1ccc(-c2nc3ccccn3c2-c2nc3ccc(Cl)cc3[nH]2)cc1`, the growth is reported as 97.3% (inactive). For `COc1ccc2c(c1)C/C(=C\c1cc(-c3ccc4c(c3)OCO4)n[nH]1)C2=O`, the growth was 95.2% (inactive). For `Cc1nn(-c2ccc(Br)cc2)c2nc3[nH]c(=O)[nH]c(=O)c3nc12`, the growth was 109% (inactive). With `CC(C)(C)c1ccc(OCCCCCCCN2CCNCC2)cc1` the growth was 58.8% (inactive). With `Nc1ccc(Cl)cn1` the growth was 107% (inactive). `c1ccc2[nH]c(-c3cc(-c4ccc5c(c4)OCO5)n[nH]3)nc2c1` was tested, and the growth was 62.9% (inactive). With `Nc1c(C(=O)Nc2cccc(Br)c2)sc2nc3c(cc12)C(=O)CCC3` the growth was 45.2% (inactive). In the case of `COc1cccc(NC(=O)c2sc3nc4c(cc3c2N)C(=O)CCC4)c1`, the growth is reported as 35.3% (inactive). For `CC(C)(C)c1cc(-n2c(-c3ccc(Cl)cc3)nc3cc(C(=O)Nc4ccc(Cl)cc4)ccc32)n[nH]1`, the growth was 66.9% (inactive). `O=c1c(CNc2ccc(S(=O)(=O)Nc3nccs3)cc2)coc2ccccc12` was tested, and the growth was 99.1% (inactive). With `COc1cc(-c2cc(-c3nc4ccc(F)cc4[nH]3)[nH]n2)cc(OC)c1OC` the growth was 33.8% (inactive). `O=C1C(Cl)=C(Nc2ccc(S(=O)(=O)c3ccc(NC4=C(Cl)C(=O)c5ccccc5C4=O)cc3)cc2)C(=O)c2ccccc21` was tested, and the growth was 56.2% (inactive). With `Fc1ccc2nc(-c3cc(-c4ccc5c(c4)OCO5)n[nH]3)[nH]c2c1` the growth was 65.2% (inactive). With `O=c1c(CNc2ccc(S(=O)(=O)Nc3ncccn3)cc2)coc2ccccc12` the growth was 90.1% (inactive). `COc1ccc(-c2cc(/C=C/C(=O)c3ccc(N)cc3)[nH]n2)cc1` was tested, and the growth was 18.4% (inactive). `NC1(N)C=CC2=C(C=C1)C1(N)C3=C(C=CC(N)(N)C=C3)N2C2(N)C3=C(C=CC(N)(N)C=C3)N1C1=C2C=CC(N)(N)C=C1` was tested, and the growth was 82.2% (inactive). `CCCCC(=O)OC1CCCCC1C` (centres undefined) was tested, and the growth was 94.1% (inactive). In the case of `COc1ccc(/C=C/C(=O)NCCO)cc1`, the growth is reported as 108% (inactive). For `COc1ccc2c(c1)C/C(=C\c1cc(-c3cc(OC)c(OC)c(OC)c3)n[nH]1)C2=O`, the growth was 92.8% (inactive). In the case of `COc1ccc(NC(=O)c2ccc3c(c2)nc(-c2cc4ccccc4[nH]c2=O)n3-c2cc(C(C)(C)C)[nH]n2)cc1`, the growth is reported as 93.2% (inactive). `COc1ccc2nc(-c3cc(-c4cc(OC)c(OC)c(OC)c4)n[nH]3)[nH]c2c1` was tested, and the growth was 21% (inactive). With `Nc1nc2c(c(=O)[nH]1)C(c1ccc3c(c1)OCO3)C=C(C(=O)O)N2` (centres undefined) the growth was 113% (inactive). In the case of `COc1ccc(-c2cc(/C=C/C(=O)c3ccc(OC)c(OC)c3)[nH]n2)cc1`, the growth is reported as 17.6% (inactive). `COc1cc2c(cc1OC)C(=O)/C(=C/c1cc(-c3ccc4c(c3)OCO4)n[nH]1)C2` was tested, and the growth was 6.08% (active). For `COc1cc(-c2cc(-c3nc4ccccc4[nH]3)[nH]n2)cc(OC)c1OC`, the growth was 65.8% (inactive).

What follows are molecules tested on UO-31 renal in the same assay as above. Conditions: 10 µM unless noted.
For `CC(C)(C)c1[nH]nc2c1C(c1cc3ccccc3[nH]c1=O)Nc1cc(C(=O)OCc3ccccc3)ccc1N2` (centres undefined), the growth was 47.2% (inactive). In the case of `COc1ccc2nc(-c3c(-c4ccccc4)nc4ncccn34)[nH]c2c1`, the growth is reported as 108% (inactive). In the case of `O=C1NC(=Nc2ccc(S(=O)(=O)Nc3nccs3)cc2)S/C1=C\c1coc2ccccc2c1=O`, the growth is reported as 82.6% (inactive). `O=c1c2sc3ncc(Br)cc3c2ncn1-c1cccc(Cl)c1` was tested, and the growth was 52.1% (inactive). `O=Cc1nc2ccccc2[nH]1` was tested, and the growth was 75.9% (inactive). `CCc1ccc(-c2ccc(Nc3ccccc3)nn2)cc1S(N)(=O)=O` was tested, and the growth was 101% (inactive). `COc1ccc(-c2nc3ccccn3c2-c2nc3ccc(Cl)cc3[nH]2)cc1` was tested, and the growth was 97.6% (inactive). In the case of `Cn1cc(-c2nc(-c3c[nH]c4ncccc34)cs2)c2ccccc21`, the growth is reported as 62.4% (inactive). With `Nc1ccc(Br)cn1` the growth was 93.4% (inactive). In the case of `Cc1nn(-c2ccc(Br)cc2)c2nc3[nH]c(=O)[nH]c(=O)c3nc12`, the growth is reported as 94.2% (inactive). `Cn1cc(-c2csc(-c3cn(C(=O)OC(C)(C)C)c4ccccc34)n2)c2cccnc21` was tested, and the growth was 73.7% (inactive). In the case of `CC(C)(C)c1ccc(OCCCCCCCN2CCNCC2)cc1`, the growth is reported as 33.3% (inactive). `Nc1ccc(Cl)cn1` was tested, and the growth was 86.7% (inactive). In the case of `c1ccc2[nH]c(-c3cc(-c4ccc5c(c4)OCO5)n[nH]3)nc2c1`, the growth is reported as 66.7% (inactive). In the case of `Nc1c(C(=O)Nc2cccc(Br)c2)sc2nc3c(cc12)C(=O)CCC3`, the growth is reported as 56.9% (inactive). `COc1cccc(NC(=O)c2sc3nc4c(cc3c2N)C(=O)CCC4)c1` was tested, and the growth was 52.3% (inactive). `C=C(C)[C@@H]1CC[C@]2(C)[C@H](CC=C3[C@@H]4CC(C)(C)CC[C@]4(C=O)CC[C@]32C)[C@@]1(C)CCCN` was tested, and the growth was 44.6% (inactive). `CC(C)(C)c1cc(-n2c(-c3ccc(Cl)cc3)nc3cc(C(=O)Nc4ccc(Cl)cc4)ccc32)n[nH]1` was tested, and the growth was 28.5% (inactive). `O=c1c(CNc2ccc(S(=O)(=O)Nc3nccs3)cc2)coc2ccccc12` was tested, and the growth was 82.2% (inactive). With `COc1cc(-c2cc(-c3nc4ccc(F)cc4[nH]3)[nH]n2)cc(OC)c1OC` the growth was 26.1% (inactive). In the case of `O=C1C(Cl)=C(Nc2ccc(S(=O)(=O)c3ccc(NC4=C(Cl)C(=O)c5ccccc5C4=O)cc3)cc2)C(=O)c2ccccc21`, the growth is reported as -62.4% (active). For `Fc1ccc2nc(-c3cc(-c4ccc5c(c4)OCO5)n[nH]3)[nH]c2c1`, the growth was 73.4% (inactive). For `O=c1c(CNc2ccc(S(=O)(=O)Nc3ncccn3)cc2)coc2ccccc12`, the growth was 74.9% (inactive). `COc1ccc(-c2cc(/C=C/C(=O)c3ccc(N)cc3)[nH]n2)cc1` was tested, and the growth was 39.6% (inactive). With `COC(=O)[C@]12CC[C@@H](C(=O)/C=C/c3cccnc3)[C@@H]1[C@H]1CC[C@@H]3[C@@]4(C)C/C(=C/c5cccnc5)C(=O)C(C)(C)[C@@H]4CC[C@@]3(C)[C@]1(C)CC2` the growth was -100% (active). `NC1(N)C=CC2=C(C=C1)C1(N)C3=C(C=CC(N)(N)C=C3)N2C2(N)C3=C(C=CC(N)(N)C=C3)N1C1=C2C=CC(N)(N)C=C1` was tested, and the growth was 59.9% (inactive). In the case of `CCCCC(=O)OC1CCCCC1C` (centres undefined), the growth is reported as 93.2% (inactive). With `COc1ccc(/C=C/C(=O)NCCO)cc1` the growth was 84.6% (inactive). `COc1ccc2c(c1)C/C(=C\c1cc(-c3cc(OC)c(OC)c(OC)c3)n[nH]1)C2=O` was tested, and the growth was 76.6% (inactive). With `COc1ccc(NC(=O)c2ccc3c(c2)nc(-c2cc4ccccc4[nH]c2=O)n3-c2cc(C(C)(C)C)[nH]n2)cc1` the growth was 86.3% (inactive). With `COc1ccc2nc(-c3cc(-c4cc(OC)c(OC)c(OC)c4)n[nH]3)[nH]c2c1` the growth was -1.85% (active). With `Nc1nc2c(c(=O)[nH]1)C(c1ccc3c(c1)OCO3)C=C(C(=O)O)N2` (centres undefined) the growth was 102% (inactive). For `COc1cc2c(cc1OC)C(=O)/C(=C/c1cc(-c3ccc4c(c3)OCO4)n[nH]1)C2`, the growth was -72.6% (active). For `COc1cc(-c2cc(-c3nc4ccccc4[nH]3)[nH]n2)cc(OC)c1OC`, the growth was 39.8% (inactive).
